High-throughput results as filed in PubChem.
Shown are actives, neighbours in structure and some others; about 3.6% of the full set was active somewhere.
AmpC inh no detg = qHTS Inhibitors of AmpC Beta-Lactamase (assay without detergent) | Potency, µM (top dose mostly 57.1 µM), inactives show at the top dose activity change, negative = inhibition, hits mostly inhibitors | AmpC nitrocefin hydrolysis, absorbance 480 nm, 0.0001% Triton | actives 0.52% (n = 330,000) | P00811;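 note: plate controls were no compound for no effect and no enzyme for full effect; nearly all actives have a fitted effect of over 20% in size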
Target sequence (P00811 whole entry, looked up): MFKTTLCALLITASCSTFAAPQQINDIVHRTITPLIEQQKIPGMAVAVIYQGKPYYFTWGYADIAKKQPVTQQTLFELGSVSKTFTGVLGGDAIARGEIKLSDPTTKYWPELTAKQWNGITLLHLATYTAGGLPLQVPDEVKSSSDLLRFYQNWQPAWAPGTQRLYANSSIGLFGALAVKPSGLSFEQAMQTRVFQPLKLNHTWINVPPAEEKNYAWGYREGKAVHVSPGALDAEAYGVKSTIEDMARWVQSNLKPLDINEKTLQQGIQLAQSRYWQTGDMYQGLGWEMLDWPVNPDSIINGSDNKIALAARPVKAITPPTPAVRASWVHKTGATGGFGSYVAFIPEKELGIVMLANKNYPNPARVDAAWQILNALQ
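20 mM phosphate pH 7.0 + 0.01% (detergent screen) or 0.0001% Triton X-100; 5.3 nM AmpC reagent; cpd preinc 15 min RT; nitrocefin (800 uM stock) to start; A480 q20 s × 4 min; Activity was normalised to no-enzyme and no-compound control wells.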
Sm TGR block = qHTS Assay for the Inhibitors of Schistosoma Mansoni Peroxiredoxins. Schistosoma mansoni thioredoxin glutathione reductase (TGR), Q962Y6. purified TGR, DTNB reduction, TNB absorbance 405 nm. Potency, µM (series often up to 114 µM), for inactives: at the highest dose activity change, negative = inhibition, actives largely listed as inhibitors. actives 3% (n = 360,000); note: nearly all actives have a fitted effect of over 60% in size
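Kinetic colorimetric format: TGR-catalysed, NADPH-driven DTNB reduction monitored via TNB absorbance. Enzyme dispensed at 20 nM; compound exposure 15 min at room temperature before reaction start.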
FBPA Giardia inh = qHTS Assay for Inhibitors of Fructose-1,6-bisphosphate Aldolase from Giardia Lamblia; A8B2U2; purified Giardia FBPA; Potency, µM (doses to about 59.6 µM), inactives show top-dose activity, negative = inhibition, hits mostly inhibitors; actives 0.71% (n = 290,000); note: nearly all actives have a fitted effect of over 55% in size
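Giardia FBPA (40 nM reagent) was preincubated 10 min at RT with compound (up to 57.5 uM final), then substrate plus GAPDH/TPI/NAD/arsenate coupling system with diaphorase/resazurin was added; resorufin fluorescence (525/598 nm) was read after 20 min.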
AmpC inh detg = qHTS Inhibitors of AmpC Beta-Lactamase (assay with detergent). P00811. AmpC hydrolysis of nitrocefin, absorbance 480 nm, 0.01% Triton. Potency, µM (highest dose often 114 µM), for inactives: at the top dose activity change, negative = inhibition, actives largely listed as inhibitors. actives 0.041% (n = 370,000). AID 485294, 2010;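 note: 0% = no-compound wells and -100% = no-enzyme wells; nearly all actives have a fitted effect of over 25% in size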
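AmpC (5.3 nM in the dispensed reagent) in 20 mM phosphate pH 7.0 with 0.01% (detergent screen) or 0.0001% Triton X-100 was preincubated with compounds for 15 min at room temperature. Nitrocefin was then added from an 800 uM solution, and hydrolysis was followed at 480 nm.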
* = called active by the depositor; ? = inconclusive; . = no result shown. Calls come from the whole dose curve; as a rule, active = well fitted curve in the direction sought with a large enough effect; inconclusive = small, poorly fitted or top-dose-only effect, or another doubt; inactive = no such curve, though single readings can be large; an effect the other way counts as inactive or inconclusive. Unless noted, % is set by controls: 0 for no effect and ±100 for the full control effect; potency is the fitted concentration of half-maximal effect.

SMILES | AmpC inh no detg | Sm TGR block | FBPA Giardia inh | AmpC inh detg
CCOC(=O)CN(C(=O)c1snc(C(N)=O)c1N)C(C(=O)NC1CCCCC1)c1ccc(F)cc1 (configuration not stated) | 5% | 0% | 2% | -15%
O=c1[nH]c2ccc(N=Cc3c(O)ccc4cc(Br)ccc34)cc2[nH]1 | -19% | 32µM* | -17% | -5%
Cc1ccc(-n2nnnc2SCC(=O)Nc2sc(C)c(C)c2C#N)cc1C | 0.32µM* | ? | 0% | -2%
N#CC1=C(N2CCOCC2)/C(=C\c2ccccc2)CC1 | -7% | -27% | -13% | ?
CCCCn1c(NC(=O)c2ccco2)c(C(=O)OCC)c2nc3ccccc3nc21 | 60% | 25µM* | 5µM* | -13%
CC1CCN(Cc2c(O)ccc3c2O/C(=C\c2ccco2)C3=O)CC1 | 25% | 1µM* | ? | 2%
COc1cccc(Cn2ncc3c4sc(B(O)O)cc4n(C)c3c2=O)c1 | 2.2µM* | -2% | . | 1.1µM*
C/C(=N\Nc1ccc(Cl)cc1)c1c(O)cc(C)oc1=O | -25% | 22µM* | -11% | ?
CCCn1c(CCC(=O)O)ccc1-c1cccs1 | 4% | 3.5µM* | 18% | ?
COC(=O)c1nc(-c2ccc3c(n2)C(=O)C(N)=C(OC)C3=O)c(N)c(-c2ccc(OC)c(OC)c2O)c1C | -11% | 1% | 10µM* | 3%
Cc1nnc(SCc2cc(=O)n3c(C)cccc3n2)s1 | . | 1% | . | 14%
O=c1/c(=C/c2ccccn2)sc2nc3ccccc3n12 | -12% | 2% | -10% | -12%
Nc1nc(=S)c2ncn([C@@H]3O[C@H](CO)[C@@H](O)[C@H]3O)c2[nH]1 | -11% | 0% | . | -13%
CCOC(=O)CNC(=O)CSc1nnc(C)c(=O)[nH]1 | -26% | -1% | 1% | 1%
Cc1ccc(-n2nc(C)c(C(=O)Nc3cccc(C(=O)NC4CC4)c3)n2)c(C)c1 | 30% | -2% | . | -5%
CC1CN(CC(=O)c2ccccc2Cl)CC(C)O1 (configuration not stated) | -12% | 45µM* | -6% | -9%
O=C(Nc1ccccc1)Nc1n[nH]c2nnc(-c3ccccc3)c(-c3ccccc3)c12 | 32µM* | 0% | ? | -6%
Cc1ccc(O)c(C2=NNC(c3ccc(Cl)cc3)C2)c1 (configuration not stated) | -47% | 45µM* | -3% | -2%
Cc1cc(C)c(S(=O)(=O)Nc2cccc3cccnc23)c(C)c1 | . | . | -3% | .
Cc1cc(C)cc(NC(=O)c2ccc([N+](=O)[O-])o2)c1 | -22% | 35µM* | -26% | -18%
CC(C)=CCC/C(C)=C/CNC(=O)C[C@H]1C[C@H](C(=O)N2CCOCC2)[C@@]2(CCC3CCCC3)c3[nH]c4cc(CCC(=O)N(C)C)ccc4c3CCN2C1=O | 1% | . | . | .
Cc1ccc2nc(N3C(=O)C(O)=C(C(=O)c4ccco4)C3c3ccc(C)o3)sc2c1 (configuration not stated) | -47% | 32µM* | -8% | 5%
N#CC1=C2SCN(C3CCCCC3)CN2C(=O)CC1c1ccc(F)cc1 (configuration not stated) | . | 3.5µM* | . | -2%
O=C(/C=C/c1ccc(F)cc1)N1CCN(S(=O)(=O)/C=C/c2ccccc2)CC1 | -13% | 0% | 3% | -8%
CCc1ccccc1NC(=O)Cn1c(=O)n(Cc2ccco2)c(=O)c2ccccc21 | . | 0% | . | -4%
SMILES | AmpC inh no detg | Sm TGR block | FBPA Giardia inh | AmpC inh detg
COc1ccc(/C=C/CN2CCN(Cc3cccc(OC)c3)C(CCO)C2)cc1 (configuration not stated) | 130% | -13% | 5% | -2%
COc1cccc(C2=Nn3c(nnc3-c3cc(OC)ccc3OC)SC2)c1 | . | . | -1% | .
O=C(CCC1CCCN(C(=O)CCC(F)(F)F)C1)NCc1ccc(F)c(F)c1 (configuration not stated) | -20% | 25% | 8% | 1%
OC(C#CCCN1CCCCC1)(c1ccccc1)c1ccccc1 | 0% | -18% | 6% | 2%
CC(C)CC1Nc2ncnc(N3CCN(c4ccccn4)CC3)c2N(Cc2ccccc2)C1=O (configuration not stated) | 24% | . | . | .
Cc1ccc(NC(=O)CSc2nnc(-c3ccco3)o2)c(C)c1 | -11% | . | -4% | -10%
